{"source": "the supplement of paper PMC12282887", "tested_on": "E. coli BW25113 marRABp lux reporter", "experiment": "promoter activity interaction Z-score (Lux/OD deviation from empty-vector control); higher = stronger promoter induction by the compound", "description": "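E. coli BW25113 (wild type or ΔmarA/ΔsoxS/Δrob) carrying pTU175 luxCDABE promoter reporters was grown in LB in 384-well plates at 37°C with each of 94 compounds at 4 two-fold concentrations, in biological duplicates. Luminescence and OD600 were read every 30 min for 12 h and integrated as AUC over 8 h (0-8 h WT, 1-9 h mutants). Lux AUC was divided by OD AUC; the interaction score is the residual of a Huber robust fit of each promoter against the empty-vector control, then Z-transformed per promoter.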", "key": {"[1]": {"settings": "0.25 µg/ml, genetic background: wild type"}, "[2]": {"settings": "0.25 µg/ml, genetic background: ΔmarA"}, "[3]": {"settings": "0.25 µg/ml, genetic background: Δrob"}, "[4]": {"settings": "0.25 µg/ml, genetic background: ΔsoxS"}, "[5]": {"settings": "0.5 µg/ml, genetic background: wild type"}, "[6]": {"settings": "0.5 µg/ml, genetic background: ΔmarA"}, "[7]": {"settings": "0.5 µg/ml, genetic background: Δrob"}, "[8]": {"settings": "0.5 µg/ml, genetic background: ΔsoxS"}}, "note": "± gives the standard deviation of the averaged measurements."}
{"smiles": "CO/N=C(\\C(=O)N[C@@H]1C(=O)N2C(C(=O)O)=C(COC(C)=O)CS[C@H]12)c1csc(N)n1", "note": "[Cefotaxime]", "values": [{"measurement": "promoter activity interaction Z-score", "setting": "0.0012 µg/ml, genetic background: wild type", "value": "-0.109 ± 0.032"}, {"measurement": "promoter activity interaction Z-score", "setting": "0.0012 µg/ml, genetic background: ΔmarA", "value": "-0.16 ± 0.041"}, {"measurement": "promoter activity interaction Z-score", "setting": "0.0012 µg/ml, genetic background: Δrob", "value": "-0.227 ± 0.0043"}, {"measurement": "promoter activity interaction Z-score", "setting": "0.0012 µg/ml, genetic background: ΔsoxS", "value": "-0.0693 ± 0.13"}, {"measurement": "promoter activity interaction Z-score", "setting": "0.0024 µg/ml, genetic background: wild type", "value": "0.0203 ± 0.031"}, {"measurement": "promoter activity interaction Z-score", "setting": "0.0024 µg/ml, genetic background: ΔmarA", "value": "-0.118 ± 0.093"}, {"measurement": "promoter activity interaction Z-score", "setting": "0.0024 µg/ml, genetic background: Δrob", "value": "0.021 ± 0.12"}, {"measurement": "promoter activity interaction Z-score", "setting": "0.0024 µg/ml, genetic background: ΔsoxS", "value": "-0.0591 ± 0.15"}, {"measurement": "promoter activity interaction Z-score", "setting": "0.0048 µg/ml, genetic background: wild type", "value": "-0.2 ± 0.023"}, {"measurement": "promoter activity interaction Z-score", "setting": "0.0048 µg/ml, genetic background: ΔmarA", "value": "-0.394 ± 0.27"}, {"measurement": "promoter activity interaction Z-score", "setting": "0.0048 µg/ml, genetic background: Δrob", "value": "-0.171 ± 0.25"}, {"measurement": "promoter activity interaction Z-score", "setting": "0.0048 µg/ml, genetic background: ΔsoxS", "value": "-0.214 ± 0.072"}, {"measurement": "promoter activity interaction Z-score", "setting": "0.01 µg/ml, genetic background: wild type", "value": "0.0434 ± 0.19"}, {"measurement": "promoter activity interaction Z-score", "setting": "0.01 µg/ml, genetic background: ΔmarA", "value": "-0.126 ± 0.0051"}, {"measurement": "promoter activity interaction Z-score", "setting": "0.01 µg/ml, genetic background: Δrob", "value": "0.448 ± 0.33"}, {"measurement": "promoter activity interaction Z-score", "setting": "0.01 µg/ml, genetic background: ΔsoxS", "value": "0.448 ± 0.066"}]}
{"smiles": "CO[C@@]12[C@H](COC(N)=O)C3=C(C(=O)C(C)=C(N)C3=O)N1C[C@@H]1N[C@@H]12", "note": "[Mitomycin C]", "values": [{"measurement": "promoter activity interaction Z-score", "setting": "0.063 µg/ml, genetic background: wild type", "value": "-0.000521 ± 0.092"}, {"measurement": "promoter activity interaction Z-score", "setting": "0.063 µg/ml, genetic background: ΔmarA", "value": "-0.0389 ± 0.12"}, {"measurement": "promoter activity interaction Z-score", "setting": "0.063 µg/ml, genetic background: Δrob", "value": "0.174 ± 0.0026"}, {"measurement": "promoter activity interaction Z-score", "setting": "0.063 µg/ml, genetic background: ΔsoxS", "value": "-0.0406 ± 0.22"}, {"measurement": "promoter activity interaction Z-score", "setting": "0.13 µg/ml, genetic background: wild type", "value": "0.0648 ± 0.23"}, {"measurement": "promoter activity interaction Z-score", "setting": "0.13 µg/ml, genetic background: ΔmarA", "value": "0.518 ± 1.1"}, {"measurement": "promoter activity interaction Z-score", "setting": "0.13 µg/ml, genetic background: Δrob", "value": "0.208 ± 0.51"}, {"measurement": "promoter activity interaction Z-score", "setting": "0.13 µg/ml, genetic background: ΔsoxS", "value": "0.0422 ± 0.14"}, {"measurement": "promoter activity interaction Z-score", "setting": "[1]", "value": "0.242 ± 0.24"}, {"measurement": "promoter activity interaction Z-score", "setting": "[2]", "value": "-0.125 ± 0.18"}, {"measurement": "promoter activity interaction Z-score", "setting": "[3]", "value": "0.258 ± 0.1"}, {"measurement": "promoter activity interaction Z-score", "setting": "[4]", "value": "-0.121 ± 0.19"}, {"measurement": "promoter activity interaction Z-score", "setting": "[5]", "value": "-0.107 ± 0.17"}, {"measurement": "promoter activity interaction Z-score", "setting": "[6]", "value": "0.219 ± 0.99"}, {"measurement": "promoter activity interaction Z-score", "setting": "[7]", "value": "-0.172 ± 0.14"}, {"measurement": "promoter activity interaction Z-score", "setting": "[8]", "value": "-0.177 ± 0.11"}]}
{"smiles": "C/C(=C\\C(=O)OCCCCCCCCC(=O)O)C[C@@H]1OC[C@H](C[C@@H]2O[C@H]2[C@@H](C)[C@H](C)O)[C@@H](O)[C@H]1O", "note": "[Pseudomonic acid]", "values": [{"measurement": "promoter activity interaction Z-score", "setting": "[1]", "value": "0.11 ± 0.42"}, {"measurement": "promoter activity interaction Z-score", "setting": "[2]", "value": "-0.235 ± 0.012"}, {"measurement": "promoter activity interaction Z-score", "setting": "[3]", "value": "-0.0762 ± 0.015"}, {"measurement": "promoter activity interaction Z-score", "setting": "[4]", "value": "0.0844 ± 0.02"}, {"measurement": "promoter activity interaction Z-score", "setting": "[5]", "value": "-0.132 ± 0.23"}, {"measurement": "promoter activity interaction Z-score", "setting": "[6]", "value": "0.0957 ± 0.22"}, {"measurement": "promoter activity interaction Z-score", "setting": "[7]", "value": "-0.00927 ± 0.019"}, {"measurement": "promoter activity interaction Z-score", "setting": "[8]", "value": "-0.0242 ± 0.093"}, {"measurement": "promoter activity interaction Z-score", "setting": "1 µg/ml, genetic background: wild type", "value": "-0.169 ± 0.093"}, {"measurement": "promoter activity interaction Z-score", "setting": "1 µg/ml, genetic background: ΔmarA", "value": "-0.155 ± 0.7"}, {"measurement": "promoter activity interaction Z-score", "setting": "1 µg/ml, genetic background: Δrob", "value": "-0.106 ± 0.21"}, {"measurement": "promoter activity interaction Z-score", "setting": "1 µg/ml, genetic background: ΔsoxS", "value": "-0.0673 ± 0.12"}, {"measurement": "promoter activity interaction Z-score", "setting": "2 µg/ml, genetic background: wild type", "value": "0.422 ± 0.28"}, {"measurement": "promoter activity interaction Z-score", "setting": "2 µg/ml, genetic background: ΔmarA", "value": "0.511 ± 0.47"}, {"measurement": "promoter activity interaction Z-score", "setting": "2 µg/ml, genetic background: Δrob", "value": "0.235 ± 0.31"}, {"measurement": "promoter activity interaction Z-score", "setting": "2 µg/ml, genetic background: ΔsoxS", "value": "0.341 ± 0.086"}]}
